This note sets out measurements from PubChem BioAssay.

The source made the active and inactive calls.

The test system of assay [1] is Human papillomavirus type 1a protein E7 (residues 44-93). In words: small molecules binding HPV E7 44-93 – biochemical, small-molecule microarray, residues 44-93, 635 nm fluorescence, primary screen (AID 1108).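 Note: E7 fragment applied at 1 µg/mL in TBST for 1 h at 4 C; score combines spot fluorescence with its signal to noise ratio.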 As to conditions: fluorescence 635 nm, higher = more signal.
The nature of assay [2]: hepatitis C replication reporter changes, two-sided – Huh7 cells, luciferase reporter, HCV replication inhibitor project, primary screen (AID 1109).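 Note: huh7 hepatoma cells harbouring a luciferase neomycin HCV replicon reporter; luciferase luminescence as measure of HCV replicon replication; test concentration not given here.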 As to conditions: Huh7 HCV replicon luciferase reporter, 48 h; higher = more signal. (In general: A reporter such as luciferase makes a cellular process visible.)
The target in assay [3] is Left-right determination factor 2 (Homo sapiens) (UniProt O00292). In words: small molecules binding LEFTY2 protein – biochemical, small-molecule microarray, 635 nm fluorescence scan, primary screen (AID 1110). The conditions noted are these: higher = more signal.
Assay [4] has as its target Calmodulin-1 (Homo sapiens) (UniProt P0DP23). In words: small molecules binding calmodulin-1 with EGTA – biochemical, small-molecule microarray, Cy5-labelled CALM1, profiling panel (AID 1111).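 Note: labelled calmodulin applied in Tris saline Tween buffer holding calcium plus EGTA and DTT.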 The conditions noted are these: Cy5-CALM1 binding fluorescence, higher = more signal.
The target is the same in assay [5]. In words: small molecules binding Ca-loaded calmodulin-1 – biochemical, small-molecule microarray, Cy5-labelled CALM1, plus calcium, artefact control for SMM control-protein annotation, profiling panel (AID 1112).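 Note: score merges spot fluorescence with signal to noise from triplicate slides.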 The conditions noted are these: Cy5-CALM1 binding fluorescence, higher = more signal.
The nature of assay [6]: probe aWnt5a binding to arrayed compounds – biochemical, biotinylated probe, 635/667 nm fluorescence, primary screen (AID 1113).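 Note: score merges 667 nm fluorescence intensity with signal-to-noise per printed feature.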 As to conditions: small-molecule microarray, higher = more signal.
A short description of assay [7]: probe aShh binding to arrayed compounds – biochemical, biotinylated probe, 635/667 nm fluorescence, primary screen (AID 1114).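 Note: probe is biotin-labelled aShh protein from a stem cell growth factor screen; measures binding of labelled protein to compounds printed on the slide; score merges feature fluorescence at 667 nm with signal-to-noise.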 As to conditions: small-molecule microarray, higher = more signal.
Assay [8] can be described thus: probe aNog binding to arrayed compounds – biochemical, biotinylated probe, 635/667 nm fluorescence, primary screen (AID 1115).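 Note: probe is biotinylated aNog protein used at 0.15 µg/mL for 1 h at 4 C; z-score combines 667 nm fluorescence of each spot with its signal to noise.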 The conditions noted are these: small-molecule microarray, higher = more signal.
Assay [9] has as its target Torsin-1A-interacting protein 1 (Homo sapiens) (UniProt Q5JTV8). In words: compound microarray binding of lysate hLAP1 – cell lysate, small-molecule microarray, COS7 lysate, 635/667 nm fluorescence, primary screen (AID 1116). The conditions noted are these: 635 nm fluorescence, higher = more signal.
Assay [10] addresses Alpha-bungarotoxin (Bungarus multicinctus) (UniProt P60615). In words: compounds binding labelled alpha-BTX control protein – biochemical, small-molecule microarray, Alexa647 label, 635/667 nm fluorescence, artefact control for SMM control protein annotation, profiling panel (AID 1117). The conditions noted are these: alpha-BTX-A647 binding fluorescence, higher = more signal.
Another assay deals with Albumin (Bos taurus) (UniProt P02769). In words: compounds binding labelled BSA control protein – biochemical, small-molecule microarray, Alexa647 label, 635/667 nm fluorescence, artefact control for SMM control protein annotation, profiling panel (AID 1118).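 Note: score merges 667 nm emission intensity and signal-to-noise per printed compound spot.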 The conditions noted are these: BSA-A647 binding, fluorescence 635 nm, higher = more signal.
Assay [11] can be described thus: probe aXIP binding to arrayed compounds – biochemical, NeuroSMM set, 635/667 nm fluorescence, primary screen (AID 1119).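 Note: probe is the protein aXip251-270 applied at 1 µg/mL to compound-printed slides; binding of probe to printed compounds measured as 667 nm fluorescence plus signal to noise.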 The conditions noted are these: small-molecule microarray, higher = more signal, called active from +8 up or from −8 down.
Assay [12] is described as follows: probe aNOTCH3 binding on compound microarray – biochemical, small-molecule microarray, 635/667 nm fluorescence, primary screen (AID 1120).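 Note: probe is a biotin-tagged antibody raised against NOTCH3 rather than NOTCH3 protein; score merges spot fluorescence near 667 nm with spot signal to noise.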 As to conditions: higher = more signal.
Assay [13] in a line: probe aNOTCH2 binding on compound microarray – biochemical, small-molecule microarray, 635/667 nm fluorescence, primary screen (AID 1121).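 Note: score merges feature fluorescence read at 667 nm with its signal to noise.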 The conditions noted are these: higher = more signal.
In assay [14] the target is Carbonic anhydrase 2 (Homo sapiens) (UniProt P00918). In words: compounds binding carbonic anhydrase 2 – biochemical, small-molecule microarray, Alexa647-labelled CAII, profiling panel (AID 1122). As to conditions: CAII-A647 binding fluorescence, higher = more signal.
Assay [15] in a line: COS7 lysate on small-molecule microarray, probe aHis, 635 nm (AID 1123).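 Note: z-score combines 667nm fluorescence intensity with signal-to-noise per printed compound spot.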 As to conditions: COS7 cell lysate, fluorescence, higher = more signal.
The nature of assay [16]: probe aLAP1 signal on lysate-treated microarray – cell lysate, small-molecule microarray, COS7 lysate, primary screen (AID 1124).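 Note: lysate comes from COS7 cells expressing LAP1 and is applied at 0.3 µg/mL; score merges spot fluorescence near 667 nm with signal-to-noise over triplicate slides.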 The conditions noted are these: probe aLAP1, fluorescence, higher = more signal.
A further assay relates to Sam68 (KHDRBS1). In words: compounds binding KHDRBS1 protein – biochemical, small-molecule microarray, 635 nm fluorescence, primary screen (AID 1125).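 Note: score merges 667 nm channel intensity with signal to noise over triplicate slides.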 As to conditions: higher = more signal.
For assay [17], the system named is Chordin-like protein 2 (CHRDL2). In words: compounds binding chordin-like 2 – biochemical, small-molecule microarray, 635 nm fluorescence, primary screen (AID 1126).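 Note: printed compound slides probed with Chrdl2 protein at 4 µg/mL for 1 h at 4 C; score merges 667 nm emission intensity with signal to noise over three replicate slides.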 The conditions noted are these: fluorescence 635 nm, higher = more signal.
The target of assay [18] is Concanavalin-A (Canavalia ensiformis) (UniProt P02866). In words: compounds binding concanavalin A lectin – biochemical, small-molecule microarray, Alexa647 label, 635 nm, artefact control for SMM control protein annotation, primary screen (AID 1127).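 Note: z combines 667 nm emission intensity with signal-to-noise across three replicate slides.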 The conditions noted are these: ConA-A647 binding fluorescence, higher = more signal.
Concanavalin-A (Canavalia ensiformis), sequence (P02866 whole entry, looked up): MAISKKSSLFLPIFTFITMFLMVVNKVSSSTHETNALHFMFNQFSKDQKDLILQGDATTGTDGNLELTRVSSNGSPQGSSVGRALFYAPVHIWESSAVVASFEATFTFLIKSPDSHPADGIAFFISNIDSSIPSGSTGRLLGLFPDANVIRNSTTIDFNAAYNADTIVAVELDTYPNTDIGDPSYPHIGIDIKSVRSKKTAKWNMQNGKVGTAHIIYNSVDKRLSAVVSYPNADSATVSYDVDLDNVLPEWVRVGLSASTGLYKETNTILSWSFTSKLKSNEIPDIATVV

Left-right determination factor 2 (Homo sapiens), sequence (O00292 whole entry, looked up): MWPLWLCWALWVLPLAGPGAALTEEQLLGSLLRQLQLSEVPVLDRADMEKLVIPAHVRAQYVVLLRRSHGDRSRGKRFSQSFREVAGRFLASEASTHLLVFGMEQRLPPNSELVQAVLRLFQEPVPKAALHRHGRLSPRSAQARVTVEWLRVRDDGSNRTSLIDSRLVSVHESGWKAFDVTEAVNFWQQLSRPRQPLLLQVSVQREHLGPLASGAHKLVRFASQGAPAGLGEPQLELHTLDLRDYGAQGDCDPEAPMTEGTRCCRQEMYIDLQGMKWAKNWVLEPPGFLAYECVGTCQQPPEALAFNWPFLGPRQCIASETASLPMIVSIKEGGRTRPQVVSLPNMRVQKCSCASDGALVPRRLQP
Alpha-bungarotoxin (Bungarus multicinctus), sequence (P60615 whole entry, looked up): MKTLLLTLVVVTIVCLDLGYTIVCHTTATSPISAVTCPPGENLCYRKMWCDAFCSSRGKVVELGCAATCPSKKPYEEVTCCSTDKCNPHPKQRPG
Albumin (Bos taurus), sequence (P02769 whole entry, looked up): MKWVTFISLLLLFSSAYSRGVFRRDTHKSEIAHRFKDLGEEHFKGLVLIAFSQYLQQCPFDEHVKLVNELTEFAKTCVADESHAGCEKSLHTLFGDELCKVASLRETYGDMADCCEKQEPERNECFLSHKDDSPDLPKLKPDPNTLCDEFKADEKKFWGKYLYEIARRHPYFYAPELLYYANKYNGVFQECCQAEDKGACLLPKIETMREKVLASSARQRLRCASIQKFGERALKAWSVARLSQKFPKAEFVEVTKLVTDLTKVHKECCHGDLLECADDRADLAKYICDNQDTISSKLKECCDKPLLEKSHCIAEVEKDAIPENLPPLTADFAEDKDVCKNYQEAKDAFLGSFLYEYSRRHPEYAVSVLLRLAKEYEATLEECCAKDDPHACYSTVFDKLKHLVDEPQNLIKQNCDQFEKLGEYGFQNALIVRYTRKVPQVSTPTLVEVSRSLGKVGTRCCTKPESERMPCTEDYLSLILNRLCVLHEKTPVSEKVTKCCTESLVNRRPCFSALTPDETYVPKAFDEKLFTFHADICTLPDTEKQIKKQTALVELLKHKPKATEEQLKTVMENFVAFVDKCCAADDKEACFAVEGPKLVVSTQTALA
Torsin-1A-interacting protein 1 (Homo sapiens), sequence (Q5JTV8 whole entry, looked up): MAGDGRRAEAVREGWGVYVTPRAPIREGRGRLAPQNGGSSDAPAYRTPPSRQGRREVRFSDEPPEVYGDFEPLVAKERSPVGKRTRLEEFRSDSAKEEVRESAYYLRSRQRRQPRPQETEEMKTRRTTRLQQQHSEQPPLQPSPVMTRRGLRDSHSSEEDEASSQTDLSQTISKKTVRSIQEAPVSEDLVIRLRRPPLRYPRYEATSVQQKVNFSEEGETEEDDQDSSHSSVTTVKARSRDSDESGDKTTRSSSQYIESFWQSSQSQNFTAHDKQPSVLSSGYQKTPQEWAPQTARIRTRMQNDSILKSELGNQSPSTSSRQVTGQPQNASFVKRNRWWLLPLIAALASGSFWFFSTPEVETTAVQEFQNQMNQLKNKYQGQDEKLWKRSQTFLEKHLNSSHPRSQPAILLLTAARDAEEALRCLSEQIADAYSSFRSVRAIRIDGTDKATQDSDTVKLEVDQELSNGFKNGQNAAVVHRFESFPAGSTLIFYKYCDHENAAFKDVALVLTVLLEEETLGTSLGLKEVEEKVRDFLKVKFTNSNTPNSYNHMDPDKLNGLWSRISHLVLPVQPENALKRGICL

On to `COC(=O)[C@@]1(Cc2ccccc2N=[N+]=[N-])N=C(c2ccc(OCCCO)cc2)O[C@H]1c1ccccc1`, for which the composite z-score was 1.34 in [1]; -0.319 in [3]; 0.694 in assay [4]; 0.278 in assay [5]; 0.0136 in assay [6]; 0.0121 in assay [7]. In addition, the composite z-score in [8] is -0.466; in assay [9] it was 1.37; in [10], 0.873; with Albumin (Bos taurus), 0.371; in [12] it was -0.0377; in [13] it was -0.0563. In addition, the composite z-score was 0.593 in [14]; 1.28 in assay [15]; 0.156 in [16]; 1.16 in the assay with Sam68 (KHDRBS1); -0.608 in [17]; 1.11 in assay [18]. The compound also displayed a z-score in [2] of -3.38. The composite Z-score in [11] was 0.17 (inactive).

For `COc1ccc([Si](C)(C)[C@@H]2[C@@H](CCO)O[C@]3(C(=O)N(Cc4cccc(N5C(=O)COc6ccccc65)c4)c4ccccc43)[C@H]2C)cc1`, the composite z-score was 0.467 in [1]; -0.382 in assay [3]; 1.06 in [4]; 0.728 in assay [5]; -0.063 in assay [6]; 0.0048 in assay [7]. Also, the composite z-score in assay [8] is -0.167; in [9], -0.028; in assay [10], 0.748; in the assay with Albumin (Bos taurus), 0.663; in [12] it was -0.126; in [13], -0.0576. For the same compound, the composite z-score in assay [14] was 0.163; in assay [15], 1.35; in assay [16], 0.0386; in the assay on Sam68 (KHDRBS1), 0.19; in [17], -0.117; in assay [18], 1.03. Besides, the z-score in assay [2] is -4.83. Besides, the composite Z-score in assay [11] was 0.215 (inactive).

`Cc1ccc(-c2cccc(=O)o2)cc1`: the composite z-score in [1] was -1.01; in assay [3], 0.418; in assay [4], -1.18; in [5], -0.802; in assay [6], -0.145; in assay [7], -0.138. In addition, the composite z-score in assay [8] was 0.11; in [9], -0.101; in assay [10], -0.391; with Albumin (Bos taurus), -0.682; in assay [12], -0.15; in assay [13], -0.108. For the same compound, the composite z-score in [14] is -0.501; in [15], 0.0688; in [16] it was 0.258; in the assay on Sam68 (KHDRBS1) it was -1.39; in [17], 0.183; in [18], -0.413. In assay [2], the z-score came to 0.488. Also, the composite Z-score in [11] was -1.14 (inactive).

Regarding `C=CCC(OC(C)=O)[C@@H]1[C@@H](N(Cc2cccc3ccccc23)C(=O)Cc2ccc(F)cc2)c2cc(OCCCO)ccc2N1C(=O)Cc1ccc(OC)cc1` (stereo not given in full), the composite z-score in assay [1] was 0.0243; in assay [3], 0.584; in assay [4] it was 0.965; in [5], -0.652; in assay [6] it was -0.197; in assay [7], -0.0557. Also, the composite z-score in assay [8] was -0.122; in assay [9] it was -0.0854; in [10], -0.0482; with Albumin (Bos taurus), 0.006; in assay [12] it was -0.0454; in assay [13], -0.119. The composite z-score was 0.191 in [14]; -0.0343 in assay [15]; -0.238 in assay [16]; 0.191 in the assay with Sam68 (KHDRBS1); 0.0157 in [17]; 1.03 in assay [18]. The same compound displayed a z-score in assay [2] of -0.81. Further, the composite Z-score in assay [11] is -0.328 (inactive).

As for `CCOC(=O)C1=CC[C@@H](c2cccc(Br)c2)N(S(=O)(=O)c2ccc(C)cc2)[C@H]1c1ccc([N+](=O)[O-])cc1`, the composite z-score in assay [1] was 1.42; in [3] it was 0.868; in [4], 0.855; in assay [5] it was 0.69; in assay [6], 0.0433; in [7], -0.138. The composite z-score in [8] is 0.822; in assay [9], 1.1; in assay [10], 1.05; in the assay with Albumin (Bos taurus) it was 0.861; in [12] it was 0.0116; in [13], -0.0856. In addition, the composite z-score in assay [14] is 0.586; in assay [15], 2.45; in assay [16] it was 0.885; in the assay on Sam68 (KHDRBS1), 1.08; in assay [17], 0.625; in assay [18], 1. In [2], this compound gave a z-score of -0.802. The composite Z-score in assay [11] is 0.338 (inactive).

`CC(C)(C)OC(=O)CC[C@]1(C(=O)N2CCCCC2)N=C(c2ccc(OCCCO)cc2)O[C@H]1c1ccccc1CN=[N+]=[N-]`: the composite z-score was found to be 0.804 in assay [1]; 0.888 in assay [3]; 0.958 in assay [4]; 0.566 in assay [5]; 0.0044 in [6]; 0.439 in [7]. Also, the composite z-score in [8] turned out to be 0.659; in [9] it was 2.52; in [10], 0.12; in the assay with Albumin (Bos taurus), 0.982; in assay [12] it was 0.516; in assay [13] it was 0.381. In addition, the composite z-score was found to be 0.801 in assay [14]; 2.74 in assay [15]; 0.762 in assay [16]; 1.3 in the assay with Sam68 (KHDRBS1); 0.388 in assay [17]; 1.2 in assay [18]. In assay [2], this compound yielded a z-score of -2.03. For the same compound, in [11], the composite Z-score was -0.43 (inactive).

Regarding `COC(=O)[C@@]1(Cc2ccccc2)[C@H]2c3cc(C(=O)N4CCCC4)n(CCO)c3C[C@H]2CN1C(=O)c1ccccc1`, the composite z-score amounted to 0.34 in assay [1]; 0.167 in assay [3]; 2.71 in assay [4]; 1.07 in [5]; 0.853 in [6]; 0.436 in assay [7]. The composite z-score in assay [8] is 0.922; in assay [9] it was 3.95; in [10] it was 1.48; in the assay with Albumin (Bos taurus) it was 1.03; in [12], 1.37; in assay [13], 0.853. Moreover, the composite z-score in assay [14] amounted to 0.841; in [15], 2.35; in assay [16], 1.41; with Sam68 (KHDRBS1), 1; in assay [17], 0.443; in assay [18], 0.886. In assay [2], this compound displayed a z-score of -1.02. Besides, in assay [11], the composite Z-score is 1.61 (inactive).

Take `COCCOC(=O)N1C(=O)[C@@]2(c3cc(C#CC4(O)CCCCCC4)ccc31)[C@H](C(=O)N1CCc3cc(OC)c(OC)cc3C1)[C@H]1C(=O)O[C@H](c3ccccc3)[C@H](c3ccccc3)N1[C@@H]2c1ccccc1OCCO`: the composite z-score in assay [1] was 1.04; in assay [3], 1.17; in assay [4], 1.02; in assay [5] it was -0.386; in assay [6] it was 0.205; in assay [7], 0.261. Also, the composite z-score in [8] was 0.0158; in assay [9], 0.447; in assay [10] it was 1.46; with Albumin (Bos taurus), -0.499; in assay [12] it was 0.382; in assay [13] it was 0.0521. Further, the composite z-score came out at 0.435 in assay [14]; 0.29 in assay [15]; 0.221 in assay [16]; 1.29 with Sam68 (KHDRBS1); 1.02 in assay [17]; 1.17 in assay [18]. The compound also had a z-score in assay [2] of -2.18. Moreover, the composite Z-score in [11] was 0.141 (inactive).
